High-throughput results from PubChem BioAssay.
ATXN2 expr inh: Primary qHTS for Inhibitors of ATXN expression | HEK-293 ATXN2-luciferase reporter, luminescence, 24 h | Potency, µM (highest dose often 57 µM), inactives show at the highest dose activity change, negative = inhibition, usual class: inhibitors | 360,000 tested, 0.72% active; note: % is set by controls: 0 for no effect and ±100 for the full control effect; nearly all actives have a fitted effect of over 55% in size
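qHTS (up to 57 uM final) was run with 24 h compound exposure of reporter cells at 37 °C. Each well was multiplexed: SteadyGlo luminescence measured ATXN2-luciferase expression after a fluorogenic Gly-Phe-AFC viability readout (25 uM final).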
HT1080-NT tox: qHTS for induction of synthetic lethality in tumor cells producing 2HG: qHTS for the HT-1080-NT fibrosarcoma cell line. HT-1080-NT fibrosarcoma viability, CellTiter-Glo ATP luminescence, 48 h. Potency, µM (doses to about 46.1 µM), for inactives: top-dose activity, negative = less viability, hits mostly cytotoxic. 360,000 tested, 1.6% active;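 note: NT is the 2HG producing partner of a matched IDH1 knockdown line; 0% = DMSO-treated cells and -100% = media-only wells without cells; nearly all actives have a fitted effect of over 55% in size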
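Viability of the 2HG-overproducing fibrosarcoma line after 48 hours of compound exposure at 37 degrees C was determined by luminescence with CellTiter-Glo, and concentration-effect curves were then fitted and categorized.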
TGFb SMAD3 inh: qHTS for Inhibitors of TGF-b; AID 588855, 2011; HepG2 CAGA-GFP TGF-b/SMAD3 reporter, GFP fluorescence, 18 h; TGF-beta stimulated, 500 pg/mL final; 410,000 tested, 1.2% active; Potency, µM (top dose mostly 46.1 µM), for the others: at the highest dose activity, negative = inhibition, usual class: inhibitors; note: % is set by controls: 0 for no effect and ±100 for the full control effect; nearly all actives have a fitted effect of over 65% in size
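HEPG2 CAGA-GFP, 1000 cells/well; 2 h settle, 37 C; cpd via pin tool; TGF-b 500 pg/mL final; 18 h, 37 C; GFP imaging ex488/em500-530; %Activity normalised to -TGF-b and +DMSO controls; CRC fit, curve class.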
HepG2 tox: qHTS for Inhibitors of TGF-b: Cytotox Counterscreen. 410,000 tested, 0.76% active. Potency, µM (highest dose often 46.1 µM), for the others: at the top dose activity change, negative = cytotoxicity, hits mostly cytotoxic. HepG2 CAGA-GFP viability, ATP luminescence, 18 h. AID 588856, 2011
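CellTiter-Glo luminescence gave cytotoxicity after 18 hours at 37 degrees C. The cells were HepG2 CAGA-GFP in 1% FBS DMEM, stimulated with 500 pg/mL TGF-beta after compound addition. %Activity was normalised to no-cell wells (complete cell-killing) and DMSO (no toxicity), and curves were fitted and classified.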
HT1080 IDH1KD tx: qHTS for induction of synthetic lethality in tumor cells producing 2HG: qHTS for the HT-1080-IDH1KD cell line. HT-1080 IDH1 knockdown viability, ATP luminescence, 48 h. 360,000 tested, 2% active. Potency, µM (doses to about 46.1 µM), without a hit: at the highest dose activity, negative = toxicity, usual class: cytotoxic;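 note: 0% = DMSO wells and -100% = cell-free medium wells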
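Cytotoxicity counter-line: IDH1KD HT-1080, 48 h, CellTiter-Glo. Curves classed by r2, magnitude and activity.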
ATXN viability: Viability Counterscreen for Primary qHTS for Inhibitors of ATXN expression; 400,000 tested, 0.49% active; AID 651635, 2014; S2 cells (HEK-293 line with an ATXN2-luciferase reporter) viability, CellTiter-Fluor protease fluorescence, 24 h; Potency, µM (titrated, usually from 56.7 µM), hits mostly cytotoxic; note: nearly all actives have a fitted effect of over 40% in size
The depositor's hits bear a star; i = inactive; ? = inconclusive; . = no result shown. A selection: hits, their analogues and other compounds. The true share with any hit is near 3.8%. Calls come from the whole dose curve; as a rule, active = well fitted curve in the direction sought with a large enough effect; inconclusive = small, poorly fitted or top-dose-only effect, or another doubt; inactive = no such curve, though single readings can be large; an effect the other way counts as inactive or inconclusive. Potency is the fitted concentration of half-maximal effect.

SMILES | ATXN2 expr inh | HT1080-NT tox | TGFb SMAD3 inh | HepG2 tox | HT1080 IDH1KD tx | ATXN viability
CCCS(=O)(=O)c1c(S(=O)(=O)CCC)c2c(C)cccn2c1C(=O)N/N=C/c1cc(O)cc(O)c1 | 7.9µM* | ? | -15% | -12% | 7.3µM* | i
CCOC(=O)Cn1cc(C(=O)c2ccco2)c2ccccc21 | 32µM* | -12% | -3% | -36% | -1% | ?
CCn1c(-c2ccccc2F)nc2cc(NC(C)=O)cc(C(=O)N(C)Cc3c(C)nc4ccccn34)c21 | . | . | . | . | . | i
CCCCC/C=C\C/C=C\CCCCCCCC(=O)NC(C)c1ccccc1 (stereo not drawn) | -11% | . | . | . | . | i
COC(=O)c1ccc(Oc2cc(C)nc(SC)n2)cc1 | -20% | ? | -1% | -12% | 5.8µM* | i
CC[N+](C)(C)CC/C=C1/c2ccccc2Sc2ccc(Cl)cc21 | -22% | 10% | 8% | 15% | ? | i
CC(C)c1ccc(S(=O)(=O)c2cc3cc(Br)ccc3oc2=O)cc1 | 20µM* | 13µM* | -20% | 5% | 13µM* | i
NC(=O)c1cccc(-c2coc3c(C(=O)NCCc4ccccc4)cccc23)c1 | -12% | -5% | 10% | -31% | -22% | ?
O=C(c1ccncc1)N(Cc1cc2ccccc2[nH]c1=O)C1CCCCC1 | -8% | 7.1µM* | -18% | -70% | 5.6µM* | i
O=C(Nc1ccc([N+](=O)[O-])cc1)N1CCc2ccccc2C1 | 23% | -2% | -4% | -16% | 12µM* | i
COc1ccc2ccccc2c1CN1CCc2nnc(CNC(=O)c3cccc(F)c3)n2CC1 | . | . | . | . | . | i
C=Cc1ncc(OC)c2c1[nH]c1ccccc12 | ? | 16µM* | 20µM* | 13µM* | ? | .
COc1ccc(C(=O)N/N=C/c2ccc(OC)c(COc3c(F)c(F)cc(F)c3F)c2)cc1 | -9% | -9% | 0% | -35% | -23% | i
CCC/C=C1\CCCOC(C(=O)NCc2ccccc2)(C(F)(F)F)C1 (stereo not drawn) | . | . | -22% | -18% | . | .
COc1cccc(C(C)(O)c2nc(/C=C/c3ccccc3)cs2)c1 (stereo not drawn) | -2% | -29% | 14µM* | -24% | -20% | i
O=C(NNc1ccccc1)OCc1ccccc1 | . | ? | 0% | -11% | 3.3µM* | i
CCCC(=O)Nc1ccc(C(=O)n2nnc3ccccc32)cc1 | 4% | 11% | -6% | 10% | 7% | i
Cc1cccc(CS(=O)(=O)c2ncc(Cl)c(C(=O)Nc3nc4ccc(F)cc4s3)n2)c1 | 14% | . | ? | -24% | . | i
Cc1cc(C)cc(C(=O)C[n+]2cccc(Br)c2)c1 | . | . | 0% | -29% | . | .
CCc1ccc(Oc2nnnn2-c2ccc(C(N)=O)cc2)cc1 | -1% | 13% | 14% | 5% | -6% | i
O=C(Nc1nc2nc(-c3ccccc3)cc(-c3ccccc3)n2n1)c1ccco1 | 11% | ? | -5% | -22% | 26µM* | i
COc1ccc(CCNc2oc(COc3ccccc3F)nc2C#N)cc1OC | 4% | -8% | 0% | -23% | ? | i
COc1ccc(-c2nc(CN3CCC(C(=O)NCCCOC(C)C)CC3)c(C)o2)cc1OC | 4% | . | -8% | -23% | . | i
Cc1ccc(-c2nnc(Nc3ccc(O)cc3)c3ccccc23)cc1S(=O)(=O)N1CCCCC1 | . | . | 2µM* | 24% | . | .
S=c1nc[nH]c2c1ncn2C1CCCO1 (stereo not drawn) | -37% | 4.6µM* | -19% | -29% | 8.2µM* | ?
SMILES | ATXN2 expr inh | HT1080-NT tox | TGFb SMAD3 inh | HepG2 tox | HT1080 IDH1KD tx | ATXN viability
O=CNc1c(Cl)cc2c(c1Cl)Cc1cc([N+](=O)[O-])ccc1-2 | -6% | -1% | 3.2µM* | -32% | -12% | i
Cc1ccc(NC(=O)c2cc(-c3cccs3)nc3ccccc23)c(C)c1 | -9% | . | -31% | -19% | . | i
CCCN(CCC)CCCNC(=O)c1ccc2c(Cl)c3c(nc2c1)CCC3 | -30% | ? | -26% | -38% | 21µM* | i
C[C@H]1c2cccc(O)c2C(O)=C2C(=O)[C@]3(O)C(O)=C(C(N)=O)C(=O)[C@@H](N(C)C)C3[C@@H](O)C21 (stereo partly drawn) | -10% | ? | 38% | 1% | 23µM* | i
COc1ccc(CCCNC(=O)C2Cc3c(-c4ccc(NC(C)=O)cc4)ccnc3O2)cc1 (stereo not drawn) | -17% | ? | 15% | -25% | 16µM* | i
COc1ccc(NC(=O)Cn2cnc3c(oc4ccccc43)c2=O)cc1OC | 12% | . | -3% | -1% | . | i
O=C(CCl)Nc1cn(-c2ccccc2)nc1-c1ccc(F)cc1 | ? | 8.2µM* | ? | -90% | 4.6µM* | ?
COc1ccc(S(=O)(=O)N2CCN(C(=O)c3cc4c(s3)CCCC4)CC2)cc1 | . | -13% | ? | 0% | -16% | .
CCCN1CNc2c(c(=O)[nH]c(=S)n2CCc2cc(OC)ccc2OC)C1 | . | 6% | . | . | 20% | .
Cc1cnc(-n2ncc(C(=O)N(C)CCc3ccccn3)c2-c2cccs2)nc1-c1ccc(F)cc1 | . | . | . | . | . | i
CN(C)CCNC(=O)/C(=C/c1ccc(-c2ccc(Cl)cc2Cl)o1)NC(=O)c1ccccc1 | -25% | ? | ? | -105% | 21µM* | ?
Cc1cccc(N2C(=O)C(Oc3ccc(Cl)cc3Cl)C2C=O)c1C (stereo not drawn) | ? | 9.2µM* | ? | -72% | ? | ?
COc1ccc(NC2=C(c3ccccc3)C(=O)c3ccccc32)cc1Cl | -8% | . | -9% | -38% | . | i
